The values that follow come from PubChem BioAssay (Tox21).

SMILES strings stand for the structures. Values joined by “and” are separate entries in the source; they are usually repeats but may differ in a detail not shown here. Equal values may be shown once. Records with an inconclusive call do not appear. Where a call stands in place of a potency, no number is given. Active and inactive are the calls of the source. Calls come from the whole dose curve; as a rule, active = well fitted cell-killing curve with a large enough effect in the repeat runs; inconclusive = weak or mixed curves, or effect the other way; inactive = no such curve, though single readings can be large or run the other way.
Potency is the fitted concentration of half-maximal effect.

The assay can be described thus: qHTS assay to identify small molecule agonists of the farnesoid-X-receptor (FXR) signaling pathway - cell viability counter screen (AID 743218). Note: nearly all actives have a fitted effect of over 45% in size. The following applies: FXR-bla HEK293T viability, CellTiter-Glo luminescence, 16 h; series mostly up to 62.6 µM. The text has this: U.S. Tox21 Program National Center for Advancing Translational Sciences [NCATS] NIH Chemical Genomics Center [NCGC] U.S. Environmental Protection Agency [EPA] National Institutes of Environmental Health Sciences [NIEHS] National Toxicology Program [NTP] U.S. Food and Drug Administration [FDA] Tox21 Assay Overview: The farnesoid-X-receptor (FXR), a nuclear hormone receptor, is highly expressed in liver, intestine, kidney and adrenal cortex. Natural ligands of FXR are the bile acids (Cholic acid, Chenodeoxy cholic acid etc). FXR is an important regulator of diverse metabolic pathways, including the bile acid homeostasis, lipid and glucose metabolisms. FXR regulates the expression of target genes by binding either as a monomer or as a heterodimer with the retinoid X receptor (RXR). Numerous studies have reported that FXR exerts protective function during cholestasis, diabetes, liver regeneration, and cancer. To identify compounds that activate FXR signaling, GeneBLAzer FXR-UAS-bla HEK 293T cell line (Invitrogen, Carlsbad, CA) containing a beta-lactamase reporter gene under the control of a UAS response element was used to screen the Tox21 10K compound library. The cytotoxicity of the Tox21 compound library against the FXR-bla cell line was tested in parallel by measuring the cell viability using CellTiter-Glo assay in the same wells.
Tox21 Assay Protocol Summary: FXR-bla cells were dispensed at 5000 cells/5uL/well in 1536-well black wall/clear bottom plates using a Multidrop Combi (Thermo Fisher Scientific, Waltham, MA) dispenser. After the assay plates were incubated at 37 C and 5% CO2 for 5 h, 23 nL of compounds dissolved in DMSO, positive controls or DMSO only was transferred to the assay plate by a Pintool station (Kalypsys, San Diego, CA). The assay plates were incubated at 37C for 16 h. After 1 uL of LiveBLAzerTM B/G FRET substrate was added using a Bioraptr Flying Reagent Dispenser (FRD) workstation (Beckman Coulter, Indianapolis, IN), the plates were incubated at room temperature for 2 h, and fluorescence intensity was measured by an Envision plate reader (PerkinElmer, Shelton, CT). For cell viability readout that measures cytotoxicity, 4uL/well of CellTiter-Glo reagent was added into the assay plates using a Bioraptr FRD. After 30 min incubation at room temperature, the luminescence intensity in the plates was measured using a ViewLux plate reader (PerkinElmer).
(In qHTS, concentration-response curves come from the screen itself.)
Take `O=c1[nH]cnc2c1ncn2[C@H]1CC[C@@H](CO)O1`: the Potency entry was “inactive”.

Regarding `CC(O)(P(=O)(O)O)P(=O)(O)O`, the Potency result was “inactive”.

For the compound `Oc1ccccc1`, the Potency result is “inactive”.

On to `NC(=O)n1c(O)c(C(=O)c2cccs2)c2cc(Cl)ccc21`, for which the Potency entry was “inactive”.

Regarding `NS(=O)(=O)O`, the Potency entry is “inactive”.

On to `O=C1O[C@H]([C@@H](O)CO)C(O)=C1O`, for which the Potency entry is “inactive”.

Regarding `CC12CCC(CC1)C(C)(C)O2`, the Potency result is “inactive”.

In the case of `CC(=O)Nc1c(I)c(NC(C)=O)c(I)c(C(=O)O)c1I`, the Potency result is “inactive”.

As to `Nc1ccc2c(c1)CN1C(=O)c3ccccc3C1=N2`, the Potency result was “inactive”.

Consider `NC(CO)(CO)CO`, for which the Potency result was “inactive”.

On to `CN(C)CCOC(c1ccccc1)c1ccccc1`, for which the Potency entry was “inactive”.

Consider `C=C1CC[C@H](O)C/C1=C\C=C1/CCC[C@]2(C)[C@@H]([C@H](C)CCCC(C)C)CC[C@@H]12`, for which the Potency is 48.5 µM (active).

In the case of `CCCc1cc(=O)[nH]c(=S)[nH]1`, the Potency result was “inactive”.

Consider `O=C1NC(=O)C(c2ccccc2)(c2ccccc2)N1`, for which the Potency result was “inactive”.

Take `CC(=O)CCC(=O)O`: the Potency entry was “inactive”.

Turning to `O=C1c2c(O)cccc2Cc2cccc(O)c21`, the Potency result is “inactive”.

For `Cc1ncc([N+](=O)[O-])n1C`, the Potency entry was “inactive”.

Turning to `COc1ccc(OC(F)(F)F)cc1CN[C@H]1CCCN[C@H]1c1ccccc1`, the Potency is 43.6 µM (active).

Consider `Cc1cc(=O)oc2cc(O)ccc12`, for which the Potency result was “inactive”.

As to `C=CCc1ccc(O)c(OC)c1`, the Potency result was “inactive”.

For the compound `CC(C)c1c(C(=O)Nc2ccccc2)c(-c2ccccc2)c(-c2ccc(F)cc2)n1CC[C@@H](O)C[C@@H](O)CC(=O)O`, the Potency entry is “inactive”.

For the compound `CCCCNC(=O)NS(=O)(=O)c1ccc(C)cc1`, the Potency entry is “inactive”.

On to `O=C1OC2(c3ccccc31)c1cc(Br)c(O)c(Br)c1Oc1c2cc(Br)c(O)c1Br`, for which the Potency entry was “inactive”.

As for `CC(C)NCC(O)c1ccc(O)c(O)c1` (stereo not given), the Potency result is “inactive”.

`C=C(C)C(=O)OCC(C)O` (stereo not given): the Potency entry is “inactive”.

`CCCCCCCCCCCCCCCC[N+](C)(C)Cc1ccccc1`: the Potency is 25.3 µM (active) and 22.3 µM (active) and 13.3 µM (active).

As for `CC(=O)C(=O)O`, the Potency entry was “inactive”.

On to `CC1(C)S[C@@H]2[C@H](NC(=O)[C@H](N)c3ccccc3)C(=O)N2[C@H]1C(=O)O`, for which the Potency entry was “inactive”.

Turning to `CC(C)C(=O)Nc1ccc([N+](=O)[O-])c(C(F)(F)F)c1`, the Potency result was “inactive”.

`CCCCCCc1ccc(O)cc1O`: the Potency result was “inactive”.

Turning to `NC(=O)c1cccnc1`, the Potency result is “inactive”.

As for `C[C@](N)(Cc1ccc(O)c(O)c1)C(=O)O`, the Potency entry is “inactive”.

On to `NC1CCCCC1`, for which the Potency entry was “inactive”.

`Cc1cc(C)nc(NS(=O)(=O)c2ccc(N)cc2)n1`: the Potency entry was “inactive”.

Consider `CCCC[P+](CCCC)(CCCC)CCCC`, for which the Potency entry is “inactive”.

On to `F[B-](F)(F)F`, for which the Potency entry was “inactive”.

Turning to `CN[C@H]1CC[C@@H](c2ccc(Cl)c(Cl)c2)c2ccccc21`, the Potency was 23.7 µM (active).

For `NS(=O)(=O)c1cc2c(cc1Cl)NCNS2(=O)=O`, the Potency result was “inactive”.

For `Cc1ncc([N+](=O)[O-])n1CCO`, the Potency entry was “inactive”.

Regarding `O=C1NS(=O)(=O)c2ccccc21`, the Potency result is “inactive”.
